{"source": "PubChem BioAssay AID485364", "about": "(National Center for Advancing Translational Sciences (NCATS), 2010)", "note": "Screen size: about 360,000 compounds; about 11,000 (3.1%) were called active. About 4% were inconclusive and are not listed. Many of the other results were omitted from the sample, so actives are more common in it than they were. A number with no mark means an inactive call. The call rests on the fitted dose curve; in most records, active means well fitted inhibition curve with a large enough effect; inconclusive means small, poorly fitted or top-dose-only effect; inactive means no such curve, though single readings can be large or run the other way. On the % scale 0 is the no-effect control and ±100 the full control effect; potency means the concentration at half of the fitted maximal effect.", "data": [{"molecular_target": "Schistosoma mansoni thioredoxin glutathione reductase (TGR) (UniProt Q962Y6)", "assay": "qHTS Assay for the Inhibitors of Schistosoma Mansoni Peroxiredoxins; further: nearly all actives have a fitted effect of over 60% in size", "details": "purified TGR, DTNB reduction, TNB absorbance 405 nm; series mostly up to 114 µM; activity change, negative = inhibition: at the top concentration", "procedure,_shortened": "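Kinetic colorimetric format: TGR-catalysed, NADPH-driven DTNB reduction monitored via TNB absorbance. Enzyme dispensed at 20 nM; compound exposure 15 min at room temperature before reaction start.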", "units": {"activity change, negative = inhibition": "%"}, "values": [{"compound": "O=C(NC(=S)NC1CCCCC1)c1ccc(Cl)cc1", "activity change, negative = inhibition": 0}, {"compound": "CCOC(=O)c1cc2c(=O)n3ccccc3nc2n(CC2CCCO2)c1=NC(=O)c1ccc(C(C)(C)C)cc1", "note": "(centres undefined)", "activity change, negative = inhibition": 1.91}, {"compound": "O=C1C(=O)N(CCN2CCOCC2)C(c2ccccn2)/C1=C(/O)c1ccc(Cl)cc1", "note": "(centres undefined)", "Potency": "20 µM (active)"}, {"compound": "CCOC(=O)c1c(NC(=O)c2ccc(S(=O)(=O)N3CCCC(C)C3)cc2)sc2c1CCN(C(C)C)C2", "note": "(centres undefined)", "activity change, negative = inhibition": -4.43}, {"compound": "CC(C)c1ccc(S(=O)(=O)N2CCN(C(C)C(=O)NC3CCCC3)CC2)cc1", "note": "(centres undefined)", "activity change, negative = inhibition": -0.603}, {"compound": "CCOC(=O)c1ccc(NC(=O)CS(=O)(=O)c2cn(CC)c3ccccc23)cc1", "activity change, negative = inhibition": 1.35}, {"compound": "COc1ccc2c(CNCCc3ccccc3C)c(C(=O)O)n(Cc3ccccc3C)c2c1", "activity change, negative = inhibition": -2.09}, {"compound": "O=C(NNC(=O)C1CCC1)c1ccccc1", "activity change, negative = inhibition": 49.6}, {"compound": "O=C(NCC(c1ccco1)N1CCc2ccccc21)c1cccc(F)c1", "note": "(centres undefined)", "activity change, negative = inhibition": 2.37}, {"compound": "Cc1cc(C)c(/C=C/c2onc(C)c2S(=O)(=O)N2CCC(C(=O)Nc3ccc(Cl)cc3C)CC2)c(C)c1", "activity change, negative = inhibition": 1.13}, {"compound": "O=S(=O)(c1ccccc1)c1nc(-c2ccc(Cl)cc2Cl)oc1N1CCCCC1", "activity change, negative = inhibition": -2.81}, {"compound": "CCCCc1ccc(NC(=S)NCCCN2CCOCC2)cc1", "Potency": "50.1 µM (active)"}, {"compound": "COc1ccc(N(C)C(=O)C2CCN(S(=O)(=O)c3cc(Br)cc4c3N(C(C)=O)CC4)CC2)cc1", "activity change, negative = inhibition": 4.51}, {"compound": "Cc1nc2ccccn2c(=O)c1NC(=O)c1c(F)cccc1F", "activity change, negative = inhibition": 2.55}, {"compound": "COc1cc(C2CC(=O)c3cnc(NC(C)=O)nc3C2)cc(OC)c1OC", "note": "(centres undefined)", "activity change, negative = inhibition": -0.421}, {"compound": "O=C(CN1CCOCC1)N/N=C/c1ccc(-c2ccc(Br)cc2)o1", "activity change, negative = inhibition": 4.92}, {"compound": "COc1ccc(/C=C/C(=O)OCC(=O)Nc2cccc(Oc3ccccc3)c2)c(OC)c1", "activity change, negative = inhibition": 2.08}, {"compound": "O=C(O)c1ccc2c(c1)N(Cc1ccc(F)cc1)C(=O)c1ccccc1S2=O", "note": "(centres undefined)", "activity change, negative = inhibition": 6}, {"compound": "Cc1ccc(CNS(=O)(=O)c2ccc(C(=O)N(C)C)s2)cc1", "activity change, negative = inhibition": 8.48}, {"compound": "N=C1C(c2nc3ccccc3[nH]2)=C(O)CN1NC(=O)c1c[nH]c2ccccc12", "activity change, negative = inhibition": -7.22}, {"compound": "CCOC(=O)c1c(C(C#N)C#N)cc(C)nc1C", "activity change, negative = inhibition": 2.77}, {"compound": "Cc1nc2ccn(Cc3cccs3)c(=O)c2cc1C(=O)NCc1ccc(Cl)cc1", "activity change, negative = inhibition": -4.6}, {"compound": "Cc1cccc(C(=O)N2c3nc(-c4ccco4)nn3C3(CCCCC3)[C@@H]3CCCC[C@@H]32)c1", "Potency": "35.5 µM (active)"}, {"compound": "CN(Cc1cccs1)C(=O)Cc1c[nH]c2ccccc12", "activity change, negative = inhibition": 1.04}, {"compound": "CCC(CC)c1nn2cc(-c3ccccc3)nc2s1", "activity change, negative = inhibition": 12.9}, {"compound": "Cc1cc(C)nc(S/C=C/C(=O)c2ccccc2)n1", "Potency": "1.12 µM (active)"}, {"compound": "O=C(CCC(=O)N1CC2CCCN2c2ccccc21)NCc1ccccc1Cl", "note": "(centres undefined)", "activity change, negative = inhibition": -1.42}, {"compound": "CNC(=O)CN1C(=O)c2cccnc2Sc2ccccc21", "activity change, negative = inhibition": -4.14}, {"compound": "Cc1c(NC(=O)Nc2cccc([N+](=O)[O-])c2)c(=O)n(-c2ccccc2)n1C", "activity change, negative = inhibition": -26.1}, {"compound": "O=[N+]([O-])c1ccc(C=Nc2ccc(Cl)cc2Cl)s1", "Potency": "25.1 µM (active)"}, {"compound": "CCC1CCCCN1C(=O)Nc1cccc(NC(=O)N2CCCCC2CC)c1", "note": "(centres undefined)", "Potency": "39.8 µM (active)"}, {"compound": "COc1ccccc1Nc1c2c(nc3ccc(NC(=O)/C=C/c4cc(OC)c(OC)c(OC)c4)cc13)CCCC2", "activity change, negative = inhibition": 0.0236}, {"compound": "COc1ccc(Br)cc1CNC(=O)c1cc(=O)[nH]c2ccc(S(=O)(=O)N3CCCC3)cc12", "activity change, negative = inhibition": -2.46}, {"compound": "CSc1cccc(NC(=O)CN2C(=O)CCc3cc(S(=O)(=O)N4CCCCC4)ccc32)c1", "activity change, negative = inhibition": 0.0354}, {"compound": "Fc1ccc(C(Nc2ccc(Cl)c(C(F)(F)F)c2)c2nnc(-c3ccccc3)o2)cc1", "note": "(centres undefined)", "activity change, negative = inhibition": -1.3}, {"compound": "COc1ccc(S(=O)(=O)N2CCC(C(=O)N3CCCC3)CC2)cc1C", "activity change, negative = inhibition": -3.4}, {"compound": "CCN(CCCNC(=O)c1cc2c(=O)n(CC)c3ccccc3c2s1)Cc1ccccc1", "activity change, negative = inhibition": 1.45}, {"compound": "CSc1nc(-c2ccc(F)cc2)nc2c1Cc1c(CO)cnc(C)c1O2", "activity change, negative = inhibition": -3.94}, {"compound": "O=C(O)CCC(=O)N(Cc1ccccc1)Cc1ccccc1", "activity change, negative = inhibition": -7.7}, {"compound": "CCOC(=O)c1c(NC(=O)CCl)sc(C(=O)N(CC)CC)c1C", "Potency": "35.5 µM (active)"}, {"compound": "NS(=O)(=O)c1ccc(CCNC(=O)CCCCCn2c(=O)[nH]c3ccccc3c2=O)cc1", "activity change, negative = inhibition": 2.15}, {"compound": "CCOc1ccc(CNC(=O)c2ccc(CS(=O)c3ccccc3)o2)cc1", "note": "(centres undefined)", "activity change, negative = inhibition": 0.329}, {"compound": "CCCN(CCC)CCCNC(=O)Cn1ncc2c3ccccc3n(Cc3ccccc3)c2c1=O", "activity change, negative = inhibition": -2.18}, {"compound": "COc1ccc(Cn2c(C(=O)O)c(CNCc3cccc(OC)c3)c3ccc(C)cc32)cc1", "activity change, negative = inhibition": 3.42}, {"compound": "CCc1cccc(-n2nnc(-c3nsc(NC(=O)c4ccc(C)cc4)n3)c2C)c1", "activity change, negative = inhibition": 5.78}, {"compound": "O=C(O)c1cnn2c(C(F)(F)F)cc(-c3ccccc3)nc12", "activity change, negative = inhibition": -20.4}, {"compound": "CCCC(=O)NC(=S)Nc1ccc(CN2CCOCC2)cc1", "activity change, negative = inhibition": 0}, {"compound": "CCc1cccc(NC(=O)CN(c2ccc(C)c(C)c2)S(=O)(=O)c2ccsc2C(=O)OC)c1", "activity change, negative = inhibition": 7.42}, {"compound": "COc1ccc(CNC(=O)c2ccc(NC(=O)N3CC4CCCN4c4ccccc43)cc2)cc1", "note": "(centres undefined)", "activity change, negative = inhibition": -14.3}]}]}
